Source: the supplement of paper PMC11634586
Structures can show the parent of a compound that is named as a salt.

test system: NCI-H1688; assay: inhibition of cell viability relative to untreated control (fraction); higher = stronger growth inhibition, active = 0.5 or more; conditions: 30 µM; 24 h
Summary of the method: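 NCI-H1688 small cell lung cancer cells were seeded at 3 × 10^3 cells/well in 96-well plates and treated 24 h later with a natural compound library (TargetMol) at 30 µM for 24 h, at 37°C with 5% CO2. Viability was read in triplicate with Cell Counting Kit-8 as absorbance at 450 nm. Inhibition of cell viability is expressed as a fraction, derived from viability normalised to the untreated control.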

Row | Structure (SMILES) | inhibition of cell viability
1 | O=C(/C=C/c1ccc(O)c(O)c1)O[C@@H]1C[C@](O)(C(=O)O)C[C@@H](O)[C@H]1O [Chlorogenic Acid] | 0.162 (inactive)
2 | O=Cc1ccc(O)c(O)c1 [Protocatechualdehyde] | 0.314 (inactive)
3 | CC(=O)O[C@@]12CO[C@@H]1C[C@H](O)[C@@]1(C)C(=O)[C@H](O)C3=C(C)[C@@H](OC(=O)[C@H](O)[C@@H](NC(=O)OC(C)(C)C)c4ccccc4)C[C@@](O)([C@@H](OC(=O)c4ccccc4)[C@H]21)C3(C)C [Docetaxel trihydrate] | 0.635 (active)
4 | Cc1[nH]ccc2c1[nH]c1cc(=O)ccc12 [Harmol] | 0.664 (active)
5 | C[C@]12C[C@H](O)[C@H]3[C@@H](CCC4=CC(=O)CC[C@@]43C)[C@@H]1CC[C@@H]2C(=O)CO [Corticosterone] | 0.0335 (inactive)
6 | N[C@@H](Cc1c[nH]c2ccc(O)cc12)C(=O)O [5-hydroxytryptophan (5-HTP)] | -0.0946 (inactive)
7 | OC[C@H]1O[C@@H](OCCc2ccc(O)cc2)[C@H](O)[C@@H](O)[C@@H]1O [Salidroside] | -0.0108 (inactive)
8 | CC(C)(CO)C(O)C(=O)NCCCO (configuration not stated) [Panthenol] | 0.0837 (inactive)
9 | O=c1c(O)c(-c2cc(O)c(O)c(O)c2)oc2cc(O)cc(O)c12 [Myricetin] | 0.0201 (inactive)
10 | C=C[C@H]1CN2CC[C@H]1C[C@@H]2[C@@H](O)c1ccnc2ccc(OC)cc12 [Quinidine hydrochloride] | -0.217 (inactive)
11 | COc1ccc([C@@H]2OC[C@H]3[C@@H]2CO[C@@H]3c2ccc(O[C@@H]3O[C@H](CO)[C@@H](O)[C@H](O)[C@H]3O)c(OC)c2)cc1OC [Forsythin] | -0.0217 (inactive)
12 | Nc1nc(=O)c2c([nH]1)NCC(CNc1ccc(C(=O)N[C@@H](CCC(=O)O)C(=O)O)cc1)N2C=O (some centres not stated) [Calcium folinate] | 0.028 (inactive)
13 | O=C(O)[C@]1(O)C[C@@H](O)[C@@H](O)[C@H](O)C1 [Quinic acid] | 0.126 (inactive)
14 | O=C(O[C@@H]1Cc2c(O)cc(O)cc2O[C@@H]1c1cc(O)c(O)c(O)c1)c1cc(O)c(O)c(O)c1 [(-)-Epigallocatechin Gallate] | 0.0795 (inactive)
15 | OC[C@@H](O)[C@@H](O)CO [Erythritol] | 0.038 (inactive)
16 | Oc1cc2c(cc1O)[C@@H]1c3ccc(O)c(O)c3OC[C@]1(O)C2 [Hematoxylin] | 0.0369 (inactive)
17 | CC(C)=CC[C@@H](O)C1=CC(=O)c2c(O)ccc(O)c2C1=O [Shikonin] | 0.956 (active)
18 | O=P(O)(O)O[C@H]1[C@H](OP(=O)(O)O)[C@@H](OP(=O)(O)O)[C@H](OP(=O)(O)O)[C@@H](OP(=O)(O)O)[C@H]1OP(=O)(O)O [Phytic acid] | -0.0495 (inactive)
19 | CC(C)=CCC/C(C)=C/CC/C(C)=C/CC/C(C)=C/CC/C(C)=C/CC/C(C)=C/CC/C(C)=C/CC/C(C)=C/CC/C(C)=C/CO [Solanesol] | 0.301 (inactive)

Row | Structure (SMILES) | inhibition of cell viability
20 | C[C@H](CCC(=O)O)[C@H]1CC[C@H]2[C@@H]3C[C@H](O)[C@@H]4C[C@H](O)CC[C@]4(C)[C@H]3CC[C@]12C [Hyodeoxycholic acid (HDCA)] | -0.163 (inactive)
21 | CN[C@@H]1[C@@H](O[C@H]2O[C@H](CO)[C@@H](N)[C@H](O)[C@H]2O)OC2C[C@@H](N)[C@@H](O[C@H]3[C@H](O)[C@@H](O)[C@H](N)C[C@@H]3N)OC2[C@@H]1O (some centres not stated) [Apramycin sulfate] | -0.0456 (inactive)
22 | COc1ccc(-c2coc3cc(O)cc(O)c3c2=O)cc1 [Biochanin A] | -0.0526 (inactive)
23 | O=c1ccc2ccc(O)cc2o1 [7-Hydroxycoumarin] | -0.0276 (inactive)
24 | C[C@H]1[C@H](C)CC[C@]2(C(=O)O)CC[C@]3(C)C(=CC[C@@H]4[C@@]5(C)C[C@@H](O)[C@H](O)[C@@](C)(CO)[C@@H]5[C@H](O)C[C@]43C)[C@H]12 [Madecassic acid] | -0.00715 (inactive)
25 | C=C(C)[C@@H]1CC=C(CO)CC1 [Perillyl alcohol] | 0.195 (inactive)
26 | CC(C)c1cc(C(C)C)c(CC(=O)NS(=O)(=O)Oc2c(C(C)C)cccc2C(C)C)c(C(C)C)c1 [Avasimibe] | 0.757 (active)
27 | C=C[C@](C)(O)CC[C@@H]1[C@@]2(C)CCCC(C)(C)[C@@H]2CC[C@@]1(C)O [Sclareol] | 0.318 (inactive)
28 | COc1c2ccoc2cc2oc(=O)ccc12 [Bergapten] | 0.298 (inactive)
29 | CC1(C)CC[C@]2(C(=O)O)CC[C@]3(C)C(=CC[C@@H]4[C@@]5(C)CC[C@H](O)C(C)(C)[C@@H]5CC[C@]43C)[C@@H]2C1 [Oleanolic Acid] | 0.0195 (inactive)
30 | CC1(C)[C@@H](O)CC[C@]2(C)[C@H]3C(=O)C=C4[C@@H]5C[C@@](C)(C(=O)O)CC[C@]5(C)CC[C@@]4(C)[C@]3(C)CC[C@@H]12 [Enoxolone] | -0.0418 (inactive)
31 | Cc1coc2c1C(=O)C(=O)c1c-2ccc2c1CCCC2(C)C [Tanshinone IIA] | 0.958 (active)
32 | OC[C@H]1O[C@H](OCC2O[C@@H](O)[C@H](O)[C@@H](O)[C@@H]2O)[C@H](O)[C@@H](O)[C@H]1O (some centres not stated) [Melibiose] | -0.13 (inactive)
33 | COc1cc(C[C@H]2C(=O)OC[C@@H]2Cc2ccc(OC)c(OC)c2)ccc1O [Arctigenin] | 0.431 (inactive)
34 | Oc1cc(O)cc(/C=C/c2ccc(O)c(O)c2)c1 [Piceatannol] | 0.164 (inactive)
35 | COc1cc(CO)ccc1O [Vanillyl Alcohol] | -0.235 (inactive)
36 | OC[C@H]1O[C@H](O)[C@H](O)[C@@H](O)[C@H]1O [Alpha-D-galactose] | 0.0334 (inactive)
37 | C=C1CC[C@@H]2[C@](C)(CO)[C@H](O)CC[C@@]2(C)[C@@H]1C/C=C1/C(=O)OC[C@H]1O [Andrographolide] | 0.853 (active)
